# According to PubChem BioAssay:
# Assay: compound effects on lung adenocarcinoma cell viability – A549, calcein-AM fluorescence, 48 h, basal, profiling panel (AID 1162); further: test concentration not given here
# Settings: higher = more signal
row,Compound,z-score
1,COC(=O)[C@@]1(Cc2ccc(F)cc2)[C@H]2c3cc(C(=O)N(C)C)n(CCc4ccc(O)c(O)c4)c3C[C@H]2CN1C(=O)c1ccccc1,-0.681
2,CCOC(=O)C1=CC[C@@H](c2ccc(OC)cc2)N(S(=O)(=O)c2ccc(C)cc2)[C@H]1c1ccc(C)cc1,-0.35
3,[N-]=[N+]=NCc1ccccc1[C@@H]1OC(c2ccc(OCCCO)cc2)=N[C@]1(Cc1ccccc1N=[N+]=[N-])C(=O)O,0.143
4,COC(=O)[C@@]1(Cc2ccccc2)[C@H]2c3cc(C(=O)N(C)C)n(CCSC(=N)N)c3C[C@H]2CN1C(=O)c1ccccc1,-0.944
5,Cc1ccc(S[C@]2(C(=O)NC(C)C)CC(=O)N(C3CCCCC3)[C@@H]2c2ccc(CO)cc2I)cc1,-0.0909
6,COC(=O)C(CC#Cc1ccc2c(c1)[C@]1(C(=O)N2)[C@H](C(=O)N2CCc3cc(OC)c(OC)cc3C2)[C@H]2C(=O)O[C@H](c3ccccc3)[C@H](c3ccccc3)N2[C@@H]1c1ccccc1OCCO)C(=O)OC,-0.179
7,C=CC[C@@]12N=C(c3ccc(OCCCO)cc3)O[C@@H]1c1ccccc1N(CCC)C2=O,-0.604
8,CCC(CC)C(O)C1C=CC2C(=O)N(c3ccccc3)C(=O)C2N1Nc1ccccc1F (stereo unspecified),0.21
9,C=C(COC)/C(=C/C[C@H](OC(C)=O)c1ccccc1OCCO)c1cc(C(=O)OC)ccc1OC,-0.168
10,CN(C)CCCC[C@@H]1NC(=O)[C@@H]2C[C@H](C(=O)NCCCCCN)[C@H](c3cccc(OCCO)c3)N2C1=O,2.2
11,COC(=O)C[C@H]1O[C@@]2(C[C@@H]1[Si](C)(C)C)C(=O)N(C)c1ccccc12,0.904
12,NC(=O)N1C(=O)C2C(C1=O)C1C=C(CCCO)C2C(C2CC2)N1Cc1sc2ccccc2c1Cl (stereo unspecified),1.01
13,CCOC(=O)C1=CCC(c2cc3ccccc3[nH]2)N(CCN2CC(C(=O)OCC)=CCC2c2cc3ccccc3[nH]2)C1 (stereo unspecified),-0.638
14,COCC(=C=CC[C@H](O)c1ccccc1OCCO)C[C@H](O)COCc1ccccc1,0.428
15,COc1ccc([Si](C)(C)[C@@H]2[C@@H](CC(=O)N3CCC[C@H]3CO)O[C@]3(C(=O)N(Cc4ccc(N5CCOC5=O)cc4)c4ccccc43)[C@H]2C)cc1,-0.526
16,C=C(CCCC)C(=O)CC[C@H](OC(=O)c1ccccc1-c1ccccc1C(=O)O)c1ccc(OCCO)cc1,-0.107
17,COC(=O)[C@@]1(Cc2ccc(F)cc2)[C@H]2c3cc(C(=O)N4CCCC4)n(Cc4ccccn4)c3C[C@H]2CN1C(=O)c1ccccc1,-0.94
18,O=C1NC(=O)C2C1C=CC(C(O)c1ccc([N+](=O)[O-])cc1)N2Nc1ccccn1 (stereo unspecified),0.0411

row,Compound,z-score
1,CCCC#C[Si](O[C@H](CC)c1cn(Cc2ccccc2)nn1)(C(C)C)C(C)C,-0.164
2,COCCCNC(=O)[C@@]1(CCC(=O)OC(C)(C)C)COC(c2ccc(OCCCO)cc2)=N1,-0.487
3,C=C(CCCC)/C(=C/C[C@H](OC(C)=O)c1cccc(OCCO)c1)c1cnc2ccccc2c1,0.955
4,CN(C)C(=O)[C@]1(Cc2ccccc2)N=C(c2ccc(OCCCO)cc2)O[C@@H]1c1ccccc1CN=[N+]=[N-],0.233
5,Cc1ccc(S[C@]2(C(=O)NCc3ccccc3)CC(=O)N(Cc3ccccc3C(F)(F)F)[C@@H]2c2ccc(CO)cc2)cc1,0.653
6,CCCN1C(=O)[C@]2(CCC(=O)OC(C)(C)C)N=C(c3ccc(OCCCO)cc3)O[C@@H]2c2ccccc21,-1.19
7,C[N+](C)(C)CCCC[C@@H]1NC(=O)[C@H]2C[C@@H](C(=O)NCCCCCNC(=O)CS)[C@@H](c3cccc(OCCO)c3)N2C1=O,0.316
8,CO[C@H]1O[C@H](CO)[C@@H](OC(=O)Nc2ccccc2-c2ccccc2)[C@H](OC(=O)Nc2ccccc2)[C@H]1OC(=O)Nc1ccccc1,-1.66
9,CC(C)=C1C(=O)C(c2ccccc2)=C2CN3C(=O)N(CCc4ccccc4)C(=O)[C@]3(C)[C@H]21,0.559
10,C[C@]1(C(=O)O)c2ccccc2C(=O)N(Cc2cc(F)cc(C(F)(F)F)c2)[C@H]1c1ccc(CO)cc1,0.653
11,CN(C)CCCNC(=O)[C@@]1(Cc2ccccc2I)c2ccccc2C(=O)N(C2CCCCC2)[C@H]1c1ccc(CO)cc1,-4.29
12,C#CCN1[C@@H](Cc2ccccc2)C(=O)O[C@H](Cc2ccccc2)[C@@H]1/C=C/C1CC1,-0.589
13,CCCc1cc2c(n1CCc1ccc(Cl)cc1)C(C)C1CN(C(=O)c3ccccc3)C(C)(C(=O)OC)C21 (stereo unspecified),-1.7
14,CN1C(=O)[C@@H]2[C@@H](CC(COc3ccccc3)=C3[C@@H](CCc4ccccc4)OB(O)C[C@@H]32)C1=O,0.231
15,CC(C)(C)OC(=O)CC[C@]1(C(=O)NCC(O)CO)N=C(c2ccc(OCCCO)cc2)O[C@H]1c1ccccc1N=[N+]=[N-] (stereo partly specified),0.0239
16,COc1ccc([Si](C)(C)[C@H]2[C@H](CC(=O)N3CCC[C@H]3CO)O[C@@]3(C(=O)N(Cc4ccc(N5CCCCC5=O)cc4)c4ccccc43)[C@@H]2C)cc1,-0.288
17,C=CCOC(=O)[C@H]1[C@@H]2C(=O)O[C@@H](c3ccccc3)[C@@H](c3ccccc3)N2[C@@H](c2ccc(OCCOC(=O)[C@@H]3C[C@@H]4C(=O)N[C@@H](CCCC[N+](C)(C)C)C(=O)N4[C@@H]3c3ccc(O)cc3)cc2)[C@]12C(=O)Nc1ccc(I)cc12,-0.717
18,O=C(NCc1ccc(F)cc1)[C@H]1C[C@H]2C(=O)N3CCC[C@H]3C(=O)N2[C@H]1c1ccc(O)cc1,-0.965
